Source: ChEMBL document CHEMBL3988442, “University of Dundee, Small-Polar-MMV Screening Library” (2021)
Hit rate of the full screen: of about 48,000 compounds, about 13,000 (27%) showed an effect of 50% or more. This is one part of the list.

The compounds below were run on Wolbachia pipientis (assay: Anti-Wolbachia Cell-Based Screen). Details: 5 µM.
Format: functional
Design: scale not given: in the data most compounds retested in dose-response had high values

SMILES | Percent Effect [%]
Cn1cc(CN2CCC[C@]3(C[C@H](Oc4ccccn4)CO3)C2)cn1 | 94
O=C1Nc2ccccc2CC12CCCN2Cc1ccccn1 (centres undefined) | 100.2
O=C(O)C(F)(F)F.O=C(O)C(F)(F)F.c1cnc(N2CCO[C@H]3CN(Cc4ccsc4)C[C@H]32)nc1 | 14.83
CSCCCN1CC[C@@]2(O)CCN(c3ncccn3)C[C@H]2C1 | -7.567
Cc1nccc([C@@H]2C[C@@H]3CCN(Cc4cccs4)C[C@H]3O2)n1 | 0.9996
Cc1ccc(N2C[C@@H]3CN(Cc4ccoc4)CCO[C@@H]3C2)nn1.O=C(O)C(F)(F)F.O=C(O)C(F)(F)F | -36.31
CC(C)NC(=O)N1CCOC2(CCNCC2)C1 | -2.285
Cc1ccc(C(=O)N2CC[C@H]3[C@H]2CCN3CC2CCOCC2)cn1 | 4.595
COc1cc(N2CC[C@@H]3OCCN(C)[C@H]3CC2)ncn1 | 94.65
CN1CCCC(Cc2cncc(Br)c2)CC1 (centres undefined) | -8.172
Cc1noc(C)c1CN1CC[C@@H]2O[C@@H](COCC(C)C)CC[C@@H]21.O=C(O)C(F)(F)F | -18.54
c1cc(CN2CCOCC3(CCNCC3)C2)ccn1 | -46.48
CC(C)NC(=O)NC[C@H]1C[C@@H]2CCN1C[C@@H]2CN(C)c1ccccc1 | -10.33
CO[C@@H]1CCN(S(=O)(=O)N(C)C)[C@@H]2CN(Cc3ccncc3)C[C@@H]21.O=C(O)C(F)(F)F.O=C(O)C(F)(F)F | 7.733
Cc1noc(C)c1CN1C[C@@H]2C[C@@H](C)O[C@@H]2C1.O=C(O)C(F)(F)F | 94.5
COc1cccc(Cn2cc(C3=CCN(CC(=O)N(C)C)CC3)cn2)c1 | 105.2
Cc1cc(CN2CC[C@H]3C[C@H](c4nc(C5CC5)cs4)O[C@@H]3C2)no1 | 106.7
O=C1CSC(c2cccs2)c2cnn(C3CCCC3)c2N1 (centres undefined) | 10.18
O=C(O)C(F)(F)F.c1cncc(N2CCO[C@H]3CN(CC4CCOC4)C[C@H]32)c1 (some centres undefined) | 94.42
CCN1CCN(c2ccc(C(=O)NCCOC)cc2F)CC1 | -17.47
Cc1ccccc1C1(CN)CCOCC1 | 1.37
CC(Cc1c(F)cccc1F)NC(=O)Nc1cnn(CC(N)=O)c1 (centres undefined) | 0.8263
CC(Cn1cncn1)NCc1csc2c1CCCC2 (centres undefined) | -14.34
Cc1nc(CN2CC[C@H]3C[C@H](c4ccncn4)O[C@@H]3C2)cs1 | 0.4652
Cc1cc(C)nc(N2CCCC2c2cccnc2)n1 (centres undefined) | -35.57
O=C(O)C(F)(F)F.O=C(O)C(F)(F)F.c1cnc(N2CC[C@@H]3CN(Cc4ccncc4)CCO[C@@H]3C2)nc1 | -13.84
CN1CCCC(c2ccc(N3CCOCC3)cn2)C1.Cl (centres undefined) | 96.78

SMILES | Percent Effect [%]
Cc1ccc(-c2ccnc3cc(CC(=O)N4CCN(C)CC4)nn23)cc1 | 99.35
COCC(=O)N1C[C@@H]2OCCN(Cc3c(C)noc3C)[C@@H]2C1 | -12.28
NC1(c2nc(-c3ccccc3)cc(=O)[nH]2)CCCCC1 | -11.2
Cc1n[nH]c(C)c1CC(=O)N1CCCN(C)C2(CCN(C)CC2)C1 | 0.449
CC1CCN(C[C@H]2CN3CC[C@H]2C[C@@H]3CNC(=O)Nc2ccsc2)CC1 | 0.4847
Cc1cc(CC(=O)N2CCN(CC3CC3)[C@@H]3CS(=O)(=O)C[C@@H]32)ccc1F | 7.302
CN(C)CCN1CCCC12CCN(C(=O)c1ccncc1)CC2.O=C(O)C(F)(F)F.O=C(O)C(F)(F)F | 105
CN(C)CCN(C)C[C@H]1CN2CC[C@H]1C[C@@H]2CNC(=O)Nc1ccsc1 | 9.133
COC(=O)c1ccc(C2SCC(=O)Nc3c2cnn3C(C)(C)C)cc1 (centres undefined) | 111.9
CC(C)CCN1CCC2(CNS(=O)(=O)c3cccnc3O2)C1 (centres undefined) | 113.8
O=C(NCC1CC1)[C@@H]1C[C@@H]2OCCN[C@@H]2C1.O=C(O)C(F)(F)F | 8.68
Cc1noc(C)c1CN1C[C@H]2CNC[C@H]2C1 | 94.55
CN1CCN(C(=O)Cc2ccc(S(=O)(=O)C(F)F)cc2)CC1 | 3.1
Cc1ncsc1CN1CCO[C@H]2[C@H](Oc3ccccn3)CC[C@@H]21.O=C(O)C(F)(F)F.O=C(O)C(F)(F)F | -5.284
O=C(O)C(F)(F)F.O=C(O)C(F)(F)F.c1cncc(OC[C@@]23CCC[C@@H]2CN(CC2CCOCC2)C3)c1 | 108.6
c1cc(NC2CC3(CCN(Cc4cc[nH]n4)C3)C2)ncn1 (centres undefined) | -10.13
CCc1nnc(CN(C)C(=O)CN2CC(c3ccccc3)CC2=O)o1 (centres undefined) | 5.104
Cn1ccnc1CN1CCC2(CC(=O)N(c3ccccn3)C2)C1.O=C(O)C(F)(F)F.O=C(O)C(F)(F)F (centres undefined) | -3.39
CC(C)=CCN1C(=O)[C@H]2CC[C@@H]1CN(Cc1cccnc1N)C2 | 18.56
CC(C)c1cc(CN2CCN(c3cccnc3)CC2)n(C)n1 | 9.429
Cc1nc(CN2CCN(C(=O)COc3c(C)ccc(C)c3C)CC2)no1 | 0.1735
CN(C)CCN1CCCC12CCCN(C(=O)c1cccnc1)C2.O=C(O)C(F)(F)F.O=C(O)C(F)(F)F (centres undefined) | 118
CN(C)C(=O)CN1CCCC12CCCN(c1ncc(F)cn1)C2.O=C(O)C(F)(F)F (centres undefined) | 0.08141
Cn1cc(CN2C[C@@H]3OCCN(c4ncccn4)[C@@H]3C2)cn1.O=C(O)C(F)(F)F.O=C(O)C(F)(F)F | 9.697
COc1ccc(CCNCc2ccco2)cc1OC | -22.25
Cc1ccc(N2CC[C@@H]3CN(Cc4cc[nH]n4)C[C@@H]3C2)nn1.O=C(O)C(F)(F)F | -9.951
COc1ncccc1CN1C[C@@H]2COC[C@]2(COCC2CC2)C1.O=C(O)C(F)(F)F.O=C(O)C(F)(F)F | 12.64

SMILES | Percent Effect [%]
Cc1nc(CN2CCOC3(CCCC3)C2)oc1C | 98.63
COc1ccc(C(=O)C2CCCN(Cc3ccc(C)o3)C2)c(OC)c1 (centres undefined) | -6.752
CC(C)CN1C[C@H]2C[C@H](C(=O)NCc3cccnc3)[C@@H](C1)O2 | -10.23
CCN1CCCC12CCCN(c1ncccn1)C2.O=C(O)C(F)(F)F (centres undefined) | 1.763
CC(C)(C)n1cc(C(=O)O)c(-c2ccc(F)cc2F)n1 | 0.2477
O=C(O)C(F)(F)F.c1cnc(N2CCC3(CCN(CC4CCOC4)C3)CC2)nc1 (centres undefined) | -13.35
CC(C)(C)n1ncc2c1NC(=O)CSC2c1ccc2c(c1)OCCO2 (centres undefined) | 117.6
O=C(O)C(F)(F)F.O=C(O)C(F)(F)F.c1ccc(N2CC[C@@H]3CN(Cc4ccncc4)CCO[C@@H]3C2)cc1 | -7.726
CO[C@@H]1CCN(S(=O)(=O)N(C)C)[C@@H]2CN(Cc3cccnc3)C[C@@H]21.O=C(O)C(F)(F)F.O=C(O)C(F)(F)F | -16.98
Cc1nc(CN2CCOC3(CCCC3)C2)no1 | 71.5
Cc1noc(C)c1CN1C(=O)[C@H]2CC[C@@H]1CN(Cc1cscn1)C2 | -52.5
Cc1cc(C)c(CNCC(O)c2ccc(F)c(F)c2)c(C)c1.Cl (centres undefined) | 6.678
c1cc(CN2CC[C@@H]3CN(c4cncnc4)C[C@@H]3C2)ccn1 | 100.2
CCN(CC)CCN1CCO[C@H]2[C@@H](OCc3ccncc3)CC[C@@H]21.O=C(O)C(F)(F)F.O=C(O)C(F)(F)F.O=C(O)C(F)(F)F | 3.809
O=C(O)C(F)(F)F.O=C(O)C(F)(F)F.O=C(O)C(F)(F)F.c1cncc(CN2CCO[C@H]3[C@H](OCCN4CCCC4)CC[C@@H]32)c1 | 103
O=C(NCC1CC1)[C@H]1C[C@@H]2[C@@H](C1)OCCN2Cc1cccnc1.O=C(O)C(F)(F)F.O=C(O)C(F)(F)F | 13.71
O=C(O)C(F)(F)F.O=C(O)C(F)(F)F.c1ccc(OC[C@]23COC[C@H]2CN(Cc2ccoc2)C3)nc1 | -16.38
O=C(O)C(F)(F)F.O=C1[C@H]2CN(Cc3ccc(F)cc3)C[C@H]2CN1c1cncnc1 | -0.4188
CN(C)[C@@H]1CN(Cc2cnn(C)c2)[C@@H]2COC[C@H]12.O=C(O)C(F)(F)F.O=C(O)C(F)(F)F.O=C(O)C(F)(F)F | -10.13
Cl.FC(F)CNc1cnc(C2CCNCC2)cn1 | 73.95
CC(C)(C)NC(=O)CNc1ccc(C#N)c(C(F)(F)F)c1 | 3.351
CC(C)(C)n1ncc2c1NC(=O)CSC2c1ccsc1 (centres undefined) | 129
O=C(O)C(F)(F)F.O=C(O)C(F)(F)F.c1ccc(CN2C[C@@H]3COC[C@]3(COCC3CCOCC3)C2)nc1 | 9.184
C[C@@H]1CN(C2CCOCC2)C[C@]12CCN(c1cccnc1)C2=O.O=C(O)C(F)(F)F.O=C(O)C(F)(F)F | 17.85
O=C(O)C(F)(F)F.O=C(O)C(F)(F)F.c1ccc(OC[C@]23COC[C@H]2CN(C2CCOCC2)C3)nc1 | 115.9
